Data on 38 compounds can be found in PubChem BioAssay (EPA / NIEHS).

Values joined by “and” are separate entries in the source; they are usually repeats but may differ in a detail not shown here. Equal values may be shown once. Results filed as inconclusive are left out. More than one record can exist for a structure, and the calls need not agree. Active and inactive are the calls of the source. The calls were made as follows: active = hit-call score of the fitted dose curve at least 0.9, where 1 is the maximum; inconclusive = response in the unintended direction; inactive = score below 0.9.

For the assay, the target named is human Retinoid X Receptor beta (RXRb), RXRB (gene 6257) (UniProt P28702). Description: ATG_RXRb_TRANS: Attagene TRANS-FACTORIAL HepG2 Assay for human Retinoid X Receptor beta (RXRb) (AID 2283013). How it is done: ATG_TRANS is a cell-based, multiplexed-readout assay that uses HepG2, a human liver cell line, with measurements taken at 24 hours after chemical dosing in a 24-well plate.ATG_RXRb_TRANS is one of 30 assay component(s) measured or calculated from the ATG_TRANS assay. It is designed to make measurements of mRNA induction, a form of inducible reporter, as detected with fluorescence intensity signals by Reverse transcription polymerase chain reaction (RT-PCR) and Capillary electrophoresis technology.Data from the assay component ATG_RXRb_TRANS was analyzed into 1 assay endpoint. This assay endpoint, ATG_RXRb_TRANS, was analyzed in the positive analysis fitting direction relative to DMSO as the negative control and baseline of activity. Using a type of inducible reporter, measures of mRNA for gain-of-signal activity can be used to understand the reporter gene at the transcription factor-level as they relate to the gene RXRB. Furthermore, this assay endpoint can be referred to as a primary readout, because this assay has produced multiple assay endpoints where this one serves a reporter gene function. To generalize the intended target to other relatable targets, this assay endpoint is annotated to the nuclear receptor intended target family, where the subfamily is non-steroidal.
human Retinoid X Receptor beta (RXRb), RXRB (gene 6257), sequence (P28702 whole entry, looked up): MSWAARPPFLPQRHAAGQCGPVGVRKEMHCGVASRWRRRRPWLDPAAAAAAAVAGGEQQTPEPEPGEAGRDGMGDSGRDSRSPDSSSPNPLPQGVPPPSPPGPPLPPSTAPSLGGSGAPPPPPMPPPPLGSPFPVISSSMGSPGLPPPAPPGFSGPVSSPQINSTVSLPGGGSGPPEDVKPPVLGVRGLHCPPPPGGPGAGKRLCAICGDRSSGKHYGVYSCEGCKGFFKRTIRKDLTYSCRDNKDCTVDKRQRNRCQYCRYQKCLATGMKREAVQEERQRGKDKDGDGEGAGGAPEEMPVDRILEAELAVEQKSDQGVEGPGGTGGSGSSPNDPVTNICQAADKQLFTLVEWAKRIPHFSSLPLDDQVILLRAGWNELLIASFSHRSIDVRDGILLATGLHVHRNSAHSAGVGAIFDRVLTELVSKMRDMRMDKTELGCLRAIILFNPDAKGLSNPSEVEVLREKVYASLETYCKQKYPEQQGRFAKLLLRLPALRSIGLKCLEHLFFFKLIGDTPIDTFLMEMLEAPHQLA
Human liver HepG2 cells are transiently transfected with multiple reporter transcription units (MRTUs) in 6-well plates using FuGene 6 reagent (Roche; 3 ml FuGene/1 mg DNA). The MRTU constructs are regulated by a cis-regulating element (promoter). […] A major difference between the CIS and TRANS system is that in CIS activities of endogenous TFs are measured, whereas the TRANS assay evaluates changes in activities of exogenous, chimeric NR-Gal4 proteins. […] At the end of 24 hour incubation, total RNA was isolated using TriZol reagent (Invitrogen). The isolated RNA is then reverse-transcribed using oligo(dT) primer and Mo-MLV reverse transcriptase (Invitrogen) with DNAse I (Ambion) treatment for 30 min. The one-tenth of the produced cDNA was amplified by PCR using Taq DNA polymerase (Invitrogen) and two reporter sequence-specific primers. The PCR products were fluorescently labeled by primer extension with 6-arboxyfluorescein (6-FAM) 5'-labeled reporter sequence-specific primer (2 min at 95 C, 20 s at 68 C and 10 min at 72 C) and these products were digested with 5U of HpaI (New England Biolabs) for 2h at 37 C. The fragments were purified using Qiaquick PCR columns (Qiagen), analyzed on an ABI 3130xL genetic analyzer (Applied Biosystems) with peak positions identified by using a set of X-rhodamine (ROX)-labeled MapMarker1000 molecular weight standards (BioVentures). The raw capillary electrophoresis data was processed using Attagraph software (Attagene).
As to `CC(C)(C)C(=O)CC(=O)C(F)(F)C(F)(F)C(F)(F)F`, the outcome was inactive.
As to `O=C(O)C(F)(F)C(F)(F)C(F)(F)C(F)(F)C(F)(F)C(F)(F)C(F)(F)C(F)(F)Cl`, the AC50 (usually the concentration giving half of the maximal activity seen) is 19.9 µM (active) and 20.5 µM (active).
Consider `CCCCNc1ccccc1`, for which the result was inactive.
On the same count and under the same terms, next, `CO[Si](OC)(c1ccccc1)c1ccccc1`: “inactive”.
Same read-out and setting: next, `O=S(=O)(OCCOC(F)(F)F)C(F)(F)F`: “inactive”; `Nc1ccc([N+](=O)[O-])cc1O`: “inactive”; `FC(F)(F)C(F)(F)CNCC(F)(F)C(F)(F)F`: “inactive”.
Regarding `FC(F)(I)C(F)(F)C(F)(F)C(F)(F)I`, the result was inactive.
Same read-out and setting: next, `FC(F)(F)C(F)(F)C(F)(F)CI`: “inactive”; `C#C[C@]1(O)CC[C@H]2[C@@H]3CCc4cc(OC)ccc4[C@H]3CC[C@@]21C`: “inactive”.
On the same count and under the same terms, next, `C=C(C)C(=O)OCC(F)(F)C(F)(F)C(F)(F)F`: “inactive”; `Nc1ccc(S(=O)(=O)Nc2nccs2)cc1`: “inactive”.
Consider `OC[C@@H](O)[C@@H](O)[C@H](O)[C@@H](O)CO`, for which the compound was classed as inactive and the half-maximal activity concentration (AC50) was 35.1 µM (active).
`C(=C(c1ccccc1)c1ccccc1)c1ccccc1`: the AC50 was 6.11 µM (active).
Same read-out and setting: next, `CC(C)OC(=O)c1ccccc1C(=O)OC(C)C`: 18.9 µM (active).
For `N=C(N)C(F)(F)C(F)(F)C(F)(F)C(F)(F)C(F)(F)C(F)(F)C(F)(F)F`, the call was inactive.
Still for that read-out and setting: next, `Nc1cc(Cl)c(N)c(Cl)c1`: “inactive”; `C=CC(F)(F)C(F)(F)C(F)(F)C(F)(F)C(F)(F)C(F)(F)C(F)(F)C(F)(F)C=C`: “inactive”.
Turning to `O=C(O)C(F)(OC(F)(F)C(F)(OC(F)(F)C(F)(F)C(F)(F)F)C(F)(F)F)C(F)(F)F` (stereo not given), the AC50 was 41.7 µM (active) and the outcome was inactive.
`O=C(Cl)C(F)(F)C(F)(F)C(F)(F)C(F)(F)C(F)(F)C(F)(F)C(F)(F)C(F)(F)F`: the concentration at half-maximal activity (AC50) was 25.7 µM (active).
`FC(F)(F)C(F)(F)C(F)(F)C(F)(F)C(F)(F)C(F)(F)C(F)(F)I`: the compound was called inactive.
On to `OCCCC(F)(F)C(F)(F)C(F)(F)C(F)(F)C(F)(F)C(F)(F)C(F)(F)F`, for which the AC50 was 6.49 µM (active) and 7.94 µM (active).
For the compound `CCCCCCC(C)OC(=O)CCCCC(=O)OC(C)CCCCCC` (stereo not given), the half-maximal activity concentration (AC50) was 16.3 µM (active).
As for `O=C(O)C=C(C(F)(F)F)C(F)(F)F`, the result was inactive.
Still for that read-out and setting: under `C=C(C)C(=O)OCC(F)(F)C(F)(F)C(F)(F)C(F)(F)C(F)(F)C(F)(F)C(F)(F)F` stands “inactive”; under `C=C(C)C(=O)OCCC(F)(F)C(F)(F)C(F)(F)C(F)(F)C(F)(C(F)(F)F)C(F)(F)F`, “inactive”; under `COC(=O)C1CCC(C(=O)OC)CC1` (stereo not given), “inactive”.
Same read-out and setting: next, `FC(F)(Br)C(F)(F)C(F)(F)C(F)(F)C(F)(F)C(F)(F)Br`: “inactive”.
With `O=C(O)C(F)(F)C(F)(F)C(F)(F)C(F)(F)C(F)(F)C(F)(F)C(F)(F)C(F)(F)C(F)(F)C(F)(F)C(F)(F)C(F)(F)F`, the outcome was inactive.
Turning to `CCCCCCS`, the half-maximal activity concentration (AC50) is 100 µM (active).
As to `O=C(OCCOCCOCCOC(=O)c1ccccc1)c1ccccc1`, the outcome was inactive.
The same measure, in the same setting: under `OCC(F)(F)C(F)(F)C(F)(F)C(F)(F)C(F)(F)C(F)(F)F` stands “inactive”.
Turning to `C=CC/C=C/C/C=C/C/C=C/C`, the concentration at half-maximal activity (AC50) is 100 µM (active).
As for `O=S(=O)(O)C(F)(F)C(F)(F)C(F)(F)C(F)(F)C(F)(F)C(F)(F)C(F)(F)F`, the compound was classed as inactive.
With `C=CC(=O)OCC(F)(F)C(F)(F)C(F)(F)C(F)(F)C(F)(F)C(F)(F)C(F)(F)F`, the call was inactive.
Still for that read-out and setting: under `CCO[Si](CCC(F)(F)C(F)(F)C(F)(F)C(F)(F)C(F)(F)C(F)(F)F)(OCC)OCC` stands “inactive”; under `CC(C)(C)c1ccc(OC2CCCCC2O)cc1` (stereo not given), “inactive”; under `CN(C)Cc1ccccc1O`, “inactive”.
